PubChem BioAssay AID1851 (National Center for Advancing Translational Sciences (NCATS), 2009)
The whole screen tested about 16,000 compounds, of which about 5,100 (32%) were called active. Inconclusive results (about 25%) are left out. Calls follow the shape of the dose curve; as a rule, active = well fitted curve in the direction sought with a large enough effect; inconclusive = small, poorly fitted or top-dose-only effect, or effect the other way; inactive = no such curve, though single readings can be large or run the other way. Some of the results follow.

What follows are compounds tested against Cytochrome P450 3A4 (Homo sapiens) (UniProt P08684) (assay: Cytochrome panel assay with activity outcomes). Details: recombinant CYP, pro-luciferin dealkylation, luminescence, p450-cyp3a4; series mostly up to 57.1 µM.
Cytochrome P450 3A4 (Homo sapiens), sequence (P08684 whole entry, looked up): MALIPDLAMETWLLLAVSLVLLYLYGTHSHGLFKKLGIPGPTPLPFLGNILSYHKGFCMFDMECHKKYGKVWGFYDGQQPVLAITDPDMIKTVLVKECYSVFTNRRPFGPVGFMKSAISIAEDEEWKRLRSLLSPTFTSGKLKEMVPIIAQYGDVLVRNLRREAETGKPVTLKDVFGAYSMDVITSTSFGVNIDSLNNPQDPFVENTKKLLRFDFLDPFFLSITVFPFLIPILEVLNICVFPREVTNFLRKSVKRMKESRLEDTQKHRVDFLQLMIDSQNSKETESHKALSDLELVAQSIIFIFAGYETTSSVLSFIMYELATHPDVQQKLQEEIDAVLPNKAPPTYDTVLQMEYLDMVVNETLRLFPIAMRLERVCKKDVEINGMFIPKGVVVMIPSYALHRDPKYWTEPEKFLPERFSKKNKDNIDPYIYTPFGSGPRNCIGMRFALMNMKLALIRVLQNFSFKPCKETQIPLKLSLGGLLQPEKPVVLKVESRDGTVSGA
% is scaled to controls: 0 for no effect and ±100 for the full control effect.

activity, negative = inhibition, inactive:
CC(=O)c1cn(CCCCCCCCCCn2cc(C(C)=O)c(=O)[nH]c2=O)c(=O)[nH]c1=O 2.06% [at 2.29 µM], Cc1nc2ccc(S(=O)(=O)NC(CC(C)C)C(=O)O)cc2s1 (stereo not given) -3.56% [at 2.29 µM], O=C(O)CCSCc1ccccc1 -12.2% [at 11.4 µM], COc1cccc(NC(=S)NNC(=O)C(C)n2nc(C)c([N+](=O)[O-])c2C)c1 (stereo not given) -29.4% [at 2.29 µM], CN(C)c1ccc2nc3c(C(=O)O)cc(=O)c(O)c-3oc2c1 -10.3% [at 11.4 µM], Cc1cc(C(C)(C)CC(C)(C)C)ccc1OCCOCC[N+](C)(C)Cc1ccccc1 -26% [at 25.6 µM], CN(C)Cc1ccc(C(C)(C)C)cc1-c1cc(C(C)(C)C)ccc1CN(C)C 0.94% [at 11.4 µM], O=c1ccnc(SCc2ccc(Cl)cc2)[nH]1 -11.7% [at 11.4 µM], C[C@@](O)(CNS(=O)(=O)c1ccccc1)c1ccccc1 -21.9% [at 11.4 µM], CCCC(=O)NNC(=O)Nc1ccccc1 -11.8% [at 2.29 µM], CCC(=O)Nc1cc2c(cc1C(=O)c1ccccc1)OCCO2 -4.4% [at 2.29 µM], COC(=O)C(C(=O)OC)C(C[N+](=O)[O-])c1ccc(OC)c(OC)c1 (stereo not given) -7.76% [at 2.29 µM], O=C1c2ccccc2-c2ccc(N(Cc3ccc(Br)cc3)Cc3ccc(Br)cc3)cc21 3.02% [at 11.4 µM], CC1CCc2c(C(=O)Nc3nccs3)csc2C1 (stereo not given) -19.8% [at 11.4 µM]

AC50, inactive:
O=C(O)c1cc2cc(OCc3ccccc3)ccc2[nH]1, CCOC(=O)c1cc2c(=O)n3ccccc3nc2n(CCCOC)c1=NC(C)=O, O=C(O)[C@H]1CCCN(CCC=C(c2ccccc2)c2ccccc2)C1, Cc1nc2ccccn2c1/C(O)=C1\C(=O)C(=O)N(CCN2CCOCC2)C1c1cccnc1 (stereo not given), O=c1c(C=Nc2ccc(Oc3ccccc3)cc2)c[nH]n1-c1cccc(Cl)n1, C[N+](C)(C)CC[N+]1(C)Cc2c(Cl)c(Cl)c(Cl)c(Cl)c2C1, CCC(C)[C@H](NC(=O)Nc1ccc(Oc2ccccc2)cc1)C(=O)O (stereo not given in full), CCc1nn(C)c(-c2n[nH]c(=S)n2N)c1Cl, CCNc1ncc2nc(-c3ccccc3)c(=O)n(C)c2n1, N[C@@H](C(=O)O)c1ccc(C(=O)O)c(O)c1, CCOC(=O)/C(C(N)=NCCCO)=C(/O)c1ccccc1, O=C(NCc1ccco1)c1cc(C(=O)C2CC2)c[nH]1, COc1ccc(-n2c(=O)cnc3cnc(N4CCNCC4)nc32)cc1, Cn1ncc([N+](=O)[O-])c1C(=O)Nc1ccc2c(c1)OCCO2, Cc1oc(-c2cccs2)[n+]([O-])c1C, CCOc1[nH]n(-c2ccc(Cl)cc2)c(=O)c1C=Nc1ccc(O)cc1, CC(C)CNC(=S)N1CCN(C)CC1, Cc1cc(C)nc(SCC(=O)Nc2ccccc2[N+](=O)[O-])n1, COc1ccc(C(=O)Nc2cc(C(C)=O)c(/C=C/N(C)C)oc2=O)cc1, Cc1nnc(NC(=O)c2cccc(NC(=O)C(C)C)c2)s1, Cc1cc[n+](CC(=O)Nc2cc(C(F)(F)F)ccc2Cl)cc1, Brc1ccc(/C=C/C=N/Nc2nc3ccccc3s2)cc1, CCOC(=O)c1ccc(S(=O)(=O)N2CCN(C)CC2)cc1, Cc1ccccc1-c1cc(C(=O)n2cccn2)c2cc(Cl)ccc2n1, Cc1ccc(Sc2ccc(NC(=O)c3ccc(S(C)(=O)=O)cc3Cl)cc2)cc1, NC(=O)N1c2ccccc2C=Cc2ccccc21, COC(=O)CNC(=O)CN1C(=O)N(c2ccccc2)C(N(O)C(=O)Nc2ccccc2)C1(C)C (stereo not given), O=C(c1csnn1)N1CCC2(CCCN(Cc3ccccc3)C2)CC1, Cc1ccc(OCC(=O)NNC(=O)c2cc3ccccc3o2)cc1C, CC(C)(C)NC[C@H](O)COc1cccc2c1CCCC2=O, CC1(C)S[C@@H]2[C@H](NC(=O)[C@@H](N)c3ccc(O)cc3)C(=O)N2[C@H]1C(=O)O, Cn1c(=O)n(-c2ccc(Cl)cc2)c(=O)c2c3c(sc21)COC(C)(C)C3, Cn1c(C(N)=O)cnc1Sc1ncc(C(F)(F)F)cc1Cl, O=C(Nc1cccc(F)c1)N1CCC2(CC1)CCN(C(=O)c1csnn1)CC2, COC(=O)c1nc(NC(=O)c2ccccc2)n[nH]1, Cc1nnc(NS(=O)(=O)c2ccc(N)cc2)s1, COc1cnc(NS(=O)(=O)c2ccc(N)cc2)nc1, Cc1cc(C(F)F)n2ncc(C(=O)NCc3ccccc3C(F)(F)F)c2n1, COC(=O)N1CCC2(CCN(C(=O)Nc3ccccc3)CC2)CC1

AC50, active:
Cc1cccc(NC(NC(=O)c2cccnc2)C(Cl)(Cl)Cl)c1 (stereo not given) 10 µM, CCOc1cc2[nH]c(=O)n(CCCC(=O)NCc3ccc(OC)cc3)c(=O)c2cc1OCC 2.51 µM, CCOc1ccc(NC2=NCC(=O)N2Cc2cccs2)cc1 17.8 µM, N#Cc1cccc(-c2nccc(NCc3cccnc3)n2)c1 0.794 µM, O=C(CSCc1ccccc1)Nc1cccc(C(=O)Nc2ccccc2C(=O)O)c1 14.1 µM, CCOC(=O)c1sc2nc(CC(=O)OC)nc(NCc3ccc(F)cc3)c2c1C 4.47 µM, CCC(C)(C(=O)NC1CCCC1)N(Cc1ccco1)C(=O)c1ccccn1 (stereo not given) 8.91 µM, CCn1c(SCC(=O)c2ccccc2)nnc1-c1cccs1 8.91 µM, COc1ccccc1-c1nnc(SCc2nc3ccccc3s2)n1C 17.8 µM, CCOc1cc2[nH]c(=S)n(CCCC(=O)NCc3ccco3)c(=O)c2cc1OCC 3.98 µM, COc1ccc(CNC(=O)c2cnc(C)cn2)cc1 2 µM, Cc1nc(SCC(=O)Nc2ccc3c(c2)OCCO3)c2oc3ccccc3c2n1 7.94 µM, COc1cccc(Cn2c(=O)c(-c3cc(F)cc(F)c3)nc3cnc(N4CCN(C)CC4)nc32)c1 25.1 µM, Cc1oc(-c2ccccc2)cc1C(=O)Nc1ccc(N(C)C)cc1 17.8 µM, Clc1ccc(CSc2nnc(-c3cccnc3)o2)cc1 3.16 µM, C[C@@H](C(=O)Nc1ccc2ccccc2c1)[C@H]1C[C@]1(C)[C@H](NC(=O)c1cnccn1)c1ccccc1 0.631 µM, CC(=O)c1cc(NC(=O)c2ccccc2)c(=O)oc1/C=C/N(C)C 25.1 µM, COc1ccccc1-c1nc(NCc2cccs2)c2ccccc2n1 12.6 µM, COc1ccc(CNc2ccnc(-c3ccccc3C(F)(F)F)n2)c(OC)c1 3.16 µM, Cc1ccc(S(=O)(=O)N2CCC(C(=O)NCc3cccnc3)CC2)cc1 3.16 µM, O=c1c(-c2ccc(F)cc2)nc2cnc(N3CCNCC3)nc2n1C1CC1 15.8 µM, CN(Cc1ccco1)c1ccnc(-c2cccnc2)n1 12.6 µM, CCCNC(=O)OC[C@@H]1O[C@H](CCO/N=C\[C@@H](C)[C@H](OCc2ccccc2)C(C)C)C=C[C@@H]1Oc1ccc(OC)cc1 3.98 µM, O=C(C(NS(=O)(=O)c1cccs1)c1ccccc1)N1CCN(c2ccccc2)CC1 (stereo not given) 3.16 µM, O=[N+]([O-])c1ccccc1N/N=C/c1c[nH]c2ccccc12 25.1 µM, O=C(Nc1cccc(NC(=O)c2ccc(-c3cccc(Br)c3)o2)c1)c1ccco1 5.01 µM, O=C(Nc1ccccc1)N1CCCC(c2nc(-c3ccc(F)cc3)no2)C1 (stereo not given) 14.1 µM, COc1ccc(-n2c(=O)c(C)nc3cnc(Nc4ccccc4)nc32)cc1 12.6 µM, CN(C)N1C(N)=C(C#N)C(c2cccnc2)C2=C1CC(C)(C)CC2=O (stereo not given) 2.24 µM, CCc1ccc(CN(C(=O)c2cc3ccccc3oc2=O)C2CCS(=O)(=O)C2)cc1 (stereo not given) 14.1 µM, c1cncc(CNc2ccnc(-c3ccc4c(c3)OCO4)n2)c1 1 µM, CC(C)c1nc2ccccn2c1NC1CCCCC1 14.1 µM, COc1cccc(-c2nccc(NCc3ccccc3OC)n2)c1 2.51 µM, CCOc1cc(C)ccc1OCc1nnc(SCC(=O)c2cccc([N+](=O)[O-])c2)n1CC 2.82 µM, CCn1c(C)c(/C=N/Nc2nc3ccccc3s2)c2ccccc21 8.91 µM, O=C(CCCCn1c(=O)c2ccccc2n(CC(=O)NC2CCCC2)c1=O)NC1CCCC1 5.01 µM, CCc1cc2cc(C)c(C)cc2nc1SCC(=O)NNC(=O)c1ccco1 8.91 µM, Cc1ccc(OCCNC(=O)c2cncc(Br)c2)cc1C 7.08 µM, Cc1ccc(C(=O)C2=C(O)C(=O)N(CCCn3ccnc3)C2c2ccc(OC(C)C)cc2)o1 (stereo not given) 7.94 µM, Cc1ccc(C(=O)C(OC(=O)CNS(=O)(=O)c2ccccc2)c2ccccc2)cc1 (stereo not given) 14.1 µM, CCCCOc1ccc(S(=O)(=O)Nc2cccnc2)cc1 2.51 µM, COC(=O)c1c(NC(C)=O)sc(Cc2ccccc2)c1C 14.1 µM
